# Experiments:
# [1] = target: Tyrosine-protein kinase CSK (Homo sapiens) (UniProt P41240); conditions: at 1 µM;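 further: each value is an averaged inhibition reading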
# [2] = target: T1, Discoidin domain-containing receptor 2 (Homo sapiens) (UniProt Q16832); conditions: at 0.1 µM
# T1 sequence (whole entry): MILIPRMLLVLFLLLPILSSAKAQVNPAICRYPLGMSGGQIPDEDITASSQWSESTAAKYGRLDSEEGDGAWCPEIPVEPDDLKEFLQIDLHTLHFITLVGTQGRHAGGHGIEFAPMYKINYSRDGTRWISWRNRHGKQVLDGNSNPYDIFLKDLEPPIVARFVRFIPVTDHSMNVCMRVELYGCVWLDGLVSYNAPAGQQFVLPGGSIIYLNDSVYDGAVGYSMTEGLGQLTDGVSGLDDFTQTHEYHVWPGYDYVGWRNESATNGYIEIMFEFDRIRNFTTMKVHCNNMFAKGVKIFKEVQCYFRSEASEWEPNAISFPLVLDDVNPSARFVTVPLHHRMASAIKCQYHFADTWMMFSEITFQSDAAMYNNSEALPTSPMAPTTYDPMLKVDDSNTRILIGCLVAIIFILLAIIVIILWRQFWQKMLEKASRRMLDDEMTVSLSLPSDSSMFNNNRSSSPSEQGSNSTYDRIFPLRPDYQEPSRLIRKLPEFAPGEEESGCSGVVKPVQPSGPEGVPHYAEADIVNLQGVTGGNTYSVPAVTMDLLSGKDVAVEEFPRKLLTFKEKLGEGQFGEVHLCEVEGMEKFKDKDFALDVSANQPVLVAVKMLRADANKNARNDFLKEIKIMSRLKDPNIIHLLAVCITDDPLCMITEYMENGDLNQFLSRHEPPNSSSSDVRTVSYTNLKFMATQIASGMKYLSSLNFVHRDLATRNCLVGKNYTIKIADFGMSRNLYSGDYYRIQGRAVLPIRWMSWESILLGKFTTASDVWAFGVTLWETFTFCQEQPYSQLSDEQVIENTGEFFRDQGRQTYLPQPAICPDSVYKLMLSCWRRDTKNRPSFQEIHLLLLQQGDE
# [3] = target: T1, Discoidin domain-containing receptor 2 (Homo sapiens); conditions: at 1 µM
# [4] = target: Epidermal growth factor receptor (Homo sapiens) (UniProt P00533); conditions: at 0.1 µM
# [5] = target: Epidermal growth factor receptor (Homo sapiens) (UniProt P00533); conditions: at 1 µM
# [6] = system: Epidermal growth factor receptor (Homo sapiens), P00533 [L858R]; conditions: at 0.1 µM
# [7] = system: Epidermal growth factor receptor (Homo sapiens), P00533 [L858R]; conditions: at 1 µM
# [8] = system: Epidermal growth factor receptor (Homo sapiens), P00533 [L861Q]; conditions: at 0.1 µM
# [9] = system: Epidermal growth factor receptor (Homo sapiens), P00533 [L861Q]; conditions: at 1 µM
# [10] = system: Epidermal growth factor receptor (Homo sapiens), P00533 [T790M]; conditions: at 0.1 µM
# [11] = system: Epidermal growth factor receptor (Homo sapiens), P00533 [T790M]; conditions: at 1 µM
# [12] = system: Epidermal growth factor receptor (Homo sapiens), P00533 [L858R,T790M]; conditions: at 0.1 µM
# [13] = system: Epidermal growth factor receptor (Homo sapiens), P00533 [L858R,T790M]; conditions: at 1 µM
# [14] = target: Ephrin type-A receptor 2 (Homo sapiens) (UniProt P29317); conditions: at 0.1 µM
# [15] = target: Ephrin type-A receptor 2 (Homo sapiens) (UniProt P29317); conditions: at 1 µM
# [16] = target: T2, Ephrin type-A receptor 3 (Homo sapiens) (UniProt P29320); conditions: at 0.1 µM
# T2 sequence (whole entry): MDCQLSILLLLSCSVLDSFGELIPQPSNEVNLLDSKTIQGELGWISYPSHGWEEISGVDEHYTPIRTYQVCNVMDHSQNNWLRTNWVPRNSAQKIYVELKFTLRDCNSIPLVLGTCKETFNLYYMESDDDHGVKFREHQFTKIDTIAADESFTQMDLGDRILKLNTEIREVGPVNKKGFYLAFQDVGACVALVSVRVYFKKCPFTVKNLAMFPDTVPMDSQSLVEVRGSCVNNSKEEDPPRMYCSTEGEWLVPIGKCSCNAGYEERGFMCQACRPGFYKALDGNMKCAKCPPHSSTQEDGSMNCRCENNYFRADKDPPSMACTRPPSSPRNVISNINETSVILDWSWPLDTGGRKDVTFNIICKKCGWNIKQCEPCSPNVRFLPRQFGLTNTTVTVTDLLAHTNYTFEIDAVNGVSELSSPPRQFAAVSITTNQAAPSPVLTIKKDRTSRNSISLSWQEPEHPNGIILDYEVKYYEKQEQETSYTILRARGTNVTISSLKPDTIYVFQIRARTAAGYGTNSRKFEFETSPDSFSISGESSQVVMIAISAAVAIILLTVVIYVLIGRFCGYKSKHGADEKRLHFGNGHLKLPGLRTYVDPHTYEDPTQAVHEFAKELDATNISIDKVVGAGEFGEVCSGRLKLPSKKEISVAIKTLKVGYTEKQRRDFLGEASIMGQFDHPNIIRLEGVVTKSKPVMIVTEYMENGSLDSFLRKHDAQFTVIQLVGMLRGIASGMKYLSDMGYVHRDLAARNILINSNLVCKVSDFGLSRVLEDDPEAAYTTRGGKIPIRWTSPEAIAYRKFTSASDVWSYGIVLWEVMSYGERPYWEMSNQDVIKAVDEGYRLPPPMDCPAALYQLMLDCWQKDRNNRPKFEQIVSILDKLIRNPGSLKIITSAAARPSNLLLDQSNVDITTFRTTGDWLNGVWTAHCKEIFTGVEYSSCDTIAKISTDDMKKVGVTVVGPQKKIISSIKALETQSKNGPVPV
# [17] = target: T2, Ephrin type-A receptor 3 (Homo sapiens); conditions: at 1 µM
# [18] = target: Ephrin type-A receptor 4 (Homo sapiens) (UniProt P54764); conditions: at 0.1 µM
# [19] = target: Ephrin type-A receptor 4 (Homo sapiens) (UniProt P54764); conditions: at 1 µM
# [20] = target: T3, Ephrin type-B receptor 2 (Homo sapiens) (UniProt P29323); conditions: at 0.1 µM;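 further: reported as mean inhibition of EPHB2, from the GSK PKIS dataset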
# T3 sequence (whole entry): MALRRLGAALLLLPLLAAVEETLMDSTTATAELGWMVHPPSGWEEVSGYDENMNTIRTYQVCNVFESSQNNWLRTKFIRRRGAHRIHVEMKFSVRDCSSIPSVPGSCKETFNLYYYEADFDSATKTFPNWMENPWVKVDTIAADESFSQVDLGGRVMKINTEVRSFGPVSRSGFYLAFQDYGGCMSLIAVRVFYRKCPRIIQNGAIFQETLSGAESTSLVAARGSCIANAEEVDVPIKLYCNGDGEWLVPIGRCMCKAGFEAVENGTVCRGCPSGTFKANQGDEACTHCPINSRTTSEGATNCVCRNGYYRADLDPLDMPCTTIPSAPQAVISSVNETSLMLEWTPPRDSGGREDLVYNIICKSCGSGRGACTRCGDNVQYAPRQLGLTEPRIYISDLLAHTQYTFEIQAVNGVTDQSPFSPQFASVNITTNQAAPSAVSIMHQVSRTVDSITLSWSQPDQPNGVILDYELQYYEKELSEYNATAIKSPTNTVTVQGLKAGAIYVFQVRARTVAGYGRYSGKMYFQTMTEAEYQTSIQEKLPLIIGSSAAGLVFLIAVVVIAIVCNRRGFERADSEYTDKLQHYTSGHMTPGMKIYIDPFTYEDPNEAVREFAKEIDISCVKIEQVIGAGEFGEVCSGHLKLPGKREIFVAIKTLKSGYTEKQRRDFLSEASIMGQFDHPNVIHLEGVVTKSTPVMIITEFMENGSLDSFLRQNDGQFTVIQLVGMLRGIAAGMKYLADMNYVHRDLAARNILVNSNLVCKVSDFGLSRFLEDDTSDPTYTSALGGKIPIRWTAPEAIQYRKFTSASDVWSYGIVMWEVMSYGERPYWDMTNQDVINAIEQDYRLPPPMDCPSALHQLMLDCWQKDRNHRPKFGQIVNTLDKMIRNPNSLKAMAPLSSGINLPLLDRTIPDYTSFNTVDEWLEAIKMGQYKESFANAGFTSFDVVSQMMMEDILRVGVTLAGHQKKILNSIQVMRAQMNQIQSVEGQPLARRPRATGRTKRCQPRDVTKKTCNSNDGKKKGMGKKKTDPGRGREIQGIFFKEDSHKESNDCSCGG
# Tyrosine-protein kinase CSK (Homo sapiens), sequence (P41240 2-450 limits assumed): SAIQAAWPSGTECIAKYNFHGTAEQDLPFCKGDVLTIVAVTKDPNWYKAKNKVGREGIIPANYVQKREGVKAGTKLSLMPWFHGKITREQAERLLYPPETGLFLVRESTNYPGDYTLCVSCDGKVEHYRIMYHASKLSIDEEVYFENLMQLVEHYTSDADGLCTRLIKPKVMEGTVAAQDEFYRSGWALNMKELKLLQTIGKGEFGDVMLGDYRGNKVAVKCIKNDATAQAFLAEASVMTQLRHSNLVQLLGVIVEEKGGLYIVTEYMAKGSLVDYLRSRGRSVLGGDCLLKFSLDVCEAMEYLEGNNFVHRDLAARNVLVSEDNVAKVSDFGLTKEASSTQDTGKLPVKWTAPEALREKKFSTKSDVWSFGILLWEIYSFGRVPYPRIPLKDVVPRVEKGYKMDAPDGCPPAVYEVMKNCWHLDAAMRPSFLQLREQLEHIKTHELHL
# Epidermal growth factor receptor (Homo sapiens), P00533 [L858R], sequence (P00533 whole entry L858R): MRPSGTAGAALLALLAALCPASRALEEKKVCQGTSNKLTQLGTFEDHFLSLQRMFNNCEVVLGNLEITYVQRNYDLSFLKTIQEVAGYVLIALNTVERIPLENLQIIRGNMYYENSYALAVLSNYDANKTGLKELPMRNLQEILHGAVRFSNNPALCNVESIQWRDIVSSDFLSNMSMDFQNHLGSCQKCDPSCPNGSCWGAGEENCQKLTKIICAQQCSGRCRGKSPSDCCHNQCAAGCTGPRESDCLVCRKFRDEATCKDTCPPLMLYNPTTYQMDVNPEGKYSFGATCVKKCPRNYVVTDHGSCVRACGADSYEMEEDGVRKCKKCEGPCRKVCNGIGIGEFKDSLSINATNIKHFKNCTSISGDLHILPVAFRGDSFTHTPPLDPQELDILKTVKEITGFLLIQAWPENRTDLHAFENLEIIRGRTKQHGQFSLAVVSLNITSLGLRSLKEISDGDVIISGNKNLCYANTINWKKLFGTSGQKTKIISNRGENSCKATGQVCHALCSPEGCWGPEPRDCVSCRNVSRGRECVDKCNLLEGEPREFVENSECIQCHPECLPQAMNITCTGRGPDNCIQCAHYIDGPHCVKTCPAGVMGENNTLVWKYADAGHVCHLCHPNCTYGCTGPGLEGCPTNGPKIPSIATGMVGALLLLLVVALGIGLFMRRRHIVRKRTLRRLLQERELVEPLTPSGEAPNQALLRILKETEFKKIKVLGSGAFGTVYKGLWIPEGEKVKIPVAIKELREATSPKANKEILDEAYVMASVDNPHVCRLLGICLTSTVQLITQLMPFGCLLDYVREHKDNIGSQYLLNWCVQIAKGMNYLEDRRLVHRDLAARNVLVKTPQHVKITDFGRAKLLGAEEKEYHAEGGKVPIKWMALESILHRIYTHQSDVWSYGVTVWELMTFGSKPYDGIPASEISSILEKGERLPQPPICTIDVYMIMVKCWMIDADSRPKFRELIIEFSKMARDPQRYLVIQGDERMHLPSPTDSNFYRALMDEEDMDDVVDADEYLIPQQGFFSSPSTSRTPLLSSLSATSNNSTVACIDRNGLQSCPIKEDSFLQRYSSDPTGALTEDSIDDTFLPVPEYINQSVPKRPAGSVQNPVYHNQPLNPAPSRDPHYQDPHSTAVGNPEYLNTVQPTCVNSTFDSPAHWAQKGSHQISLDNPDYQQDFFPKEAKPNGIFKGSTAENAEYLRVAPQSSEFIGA
# Epidermal growth factor receptor (Homo sapiens), sequence (P00533 whole entry): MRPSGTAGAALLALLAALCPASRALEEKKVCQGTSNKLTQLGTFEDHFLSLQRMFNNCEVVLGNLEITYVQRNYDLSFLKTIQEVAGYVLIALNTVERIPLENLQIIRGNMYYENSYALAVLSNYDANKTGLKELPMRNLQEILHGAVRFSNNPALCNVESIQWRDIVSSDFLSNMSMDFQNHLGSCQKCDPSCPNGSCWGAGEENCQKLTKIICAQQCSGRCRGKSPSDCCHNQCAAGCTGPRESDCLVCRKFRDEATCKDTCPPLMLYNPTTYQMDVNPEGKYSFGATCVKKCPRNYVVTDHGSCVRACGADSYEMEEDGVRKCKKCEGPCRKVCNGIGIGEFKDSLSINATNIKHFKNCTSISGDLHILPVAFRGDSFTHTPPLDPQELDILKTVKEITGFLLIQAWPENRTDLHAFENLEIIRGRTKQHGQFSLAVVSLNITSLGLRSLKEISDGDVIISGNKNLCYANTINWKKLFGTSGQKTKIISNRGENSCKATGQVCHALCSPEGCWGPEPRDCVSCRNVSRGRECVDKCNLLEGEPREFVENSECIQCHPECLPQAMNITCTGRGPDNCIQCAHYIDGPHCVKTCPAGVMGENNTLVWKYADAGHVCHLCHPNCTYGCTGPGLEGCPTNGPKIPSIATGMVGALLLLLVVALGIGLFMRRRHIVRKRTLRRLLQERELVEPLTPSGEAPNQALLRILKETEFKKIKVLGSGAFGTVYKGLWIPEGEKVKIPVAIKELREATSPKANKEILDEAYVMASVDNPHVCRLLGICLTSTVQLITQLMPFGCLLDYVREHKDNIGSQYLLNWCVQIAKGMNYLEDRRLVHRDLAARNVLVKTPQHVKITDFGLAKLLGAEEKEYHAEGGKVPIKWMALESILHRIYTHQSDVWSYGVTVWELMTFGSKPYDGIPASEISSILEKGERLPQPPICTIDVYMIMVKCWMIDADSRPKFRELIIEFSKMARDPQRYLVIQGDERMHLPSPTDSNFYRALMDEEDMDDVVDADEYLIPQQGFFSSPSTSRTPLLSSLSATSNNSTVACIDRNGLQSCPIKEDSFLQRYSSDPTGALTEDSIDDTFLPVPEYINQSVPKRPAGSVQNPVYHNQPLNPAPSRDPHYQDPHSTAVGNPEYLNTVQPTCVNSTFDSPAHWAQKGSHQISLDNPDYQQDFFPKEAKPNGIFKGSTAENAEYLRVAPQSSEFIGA
# Epidermal growth factor receptor (Homo sapiens), P00533 [L861Q], sequence (P00533 whole entry L861Q): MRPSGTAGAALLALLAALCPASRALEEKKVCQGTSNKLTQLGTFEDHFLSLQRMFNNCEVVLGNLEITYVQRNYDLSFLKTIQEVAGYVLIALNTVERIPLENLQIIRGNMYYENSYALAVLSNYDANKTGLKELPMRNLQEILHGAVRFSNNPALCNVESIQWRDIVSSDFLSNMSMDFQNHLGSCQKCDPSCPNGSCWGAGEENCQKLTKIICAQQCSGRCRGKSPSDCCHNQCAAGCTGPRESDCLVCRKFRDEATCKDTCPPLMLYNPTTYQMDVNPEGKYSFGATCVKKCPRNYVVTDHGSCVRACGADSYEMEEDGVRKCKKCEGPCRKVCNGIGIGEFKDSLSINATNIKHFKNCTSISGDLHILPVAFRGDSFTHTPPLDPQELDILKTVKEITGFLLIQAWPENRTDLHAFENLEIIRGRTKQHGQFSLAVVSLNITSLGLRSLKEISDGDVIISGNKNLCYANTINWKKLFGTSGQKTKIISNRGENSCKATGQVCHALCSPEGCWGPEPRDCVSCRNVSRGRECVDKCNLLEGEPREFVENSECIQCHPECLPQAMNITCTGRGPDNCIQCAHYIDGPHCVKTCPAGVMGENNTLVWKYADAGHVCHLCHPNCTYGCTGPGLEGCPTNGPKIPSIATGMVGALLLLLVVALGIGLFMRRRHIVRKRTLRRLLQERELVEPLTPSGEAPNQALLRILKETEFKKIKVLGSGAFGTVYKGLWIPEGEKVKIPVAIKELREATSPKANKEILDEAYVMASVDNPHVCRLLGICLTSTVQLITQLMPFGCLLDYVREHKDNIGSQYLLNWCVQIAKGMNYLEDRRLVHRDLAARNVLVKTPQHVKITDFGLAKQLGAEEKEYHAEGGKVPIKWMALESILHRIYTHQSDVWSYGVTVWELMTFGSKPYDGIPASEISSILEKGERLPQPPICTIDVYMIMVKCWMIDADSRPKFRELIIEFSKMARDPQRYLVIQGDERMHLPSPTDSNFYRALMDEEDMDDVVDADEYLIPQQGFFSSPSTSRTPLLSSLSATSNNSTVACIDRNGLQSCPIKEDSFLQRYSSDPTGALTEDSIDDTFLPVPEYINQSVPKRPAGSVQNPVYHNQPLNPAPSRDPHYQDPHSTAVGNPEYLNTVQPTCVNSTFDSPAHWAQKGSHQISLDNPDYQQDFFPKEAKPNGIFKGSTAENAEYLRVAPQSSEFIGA
# Ephrin type-A receptor 2 (Homo sapiens), sequence (P29317 whole entry): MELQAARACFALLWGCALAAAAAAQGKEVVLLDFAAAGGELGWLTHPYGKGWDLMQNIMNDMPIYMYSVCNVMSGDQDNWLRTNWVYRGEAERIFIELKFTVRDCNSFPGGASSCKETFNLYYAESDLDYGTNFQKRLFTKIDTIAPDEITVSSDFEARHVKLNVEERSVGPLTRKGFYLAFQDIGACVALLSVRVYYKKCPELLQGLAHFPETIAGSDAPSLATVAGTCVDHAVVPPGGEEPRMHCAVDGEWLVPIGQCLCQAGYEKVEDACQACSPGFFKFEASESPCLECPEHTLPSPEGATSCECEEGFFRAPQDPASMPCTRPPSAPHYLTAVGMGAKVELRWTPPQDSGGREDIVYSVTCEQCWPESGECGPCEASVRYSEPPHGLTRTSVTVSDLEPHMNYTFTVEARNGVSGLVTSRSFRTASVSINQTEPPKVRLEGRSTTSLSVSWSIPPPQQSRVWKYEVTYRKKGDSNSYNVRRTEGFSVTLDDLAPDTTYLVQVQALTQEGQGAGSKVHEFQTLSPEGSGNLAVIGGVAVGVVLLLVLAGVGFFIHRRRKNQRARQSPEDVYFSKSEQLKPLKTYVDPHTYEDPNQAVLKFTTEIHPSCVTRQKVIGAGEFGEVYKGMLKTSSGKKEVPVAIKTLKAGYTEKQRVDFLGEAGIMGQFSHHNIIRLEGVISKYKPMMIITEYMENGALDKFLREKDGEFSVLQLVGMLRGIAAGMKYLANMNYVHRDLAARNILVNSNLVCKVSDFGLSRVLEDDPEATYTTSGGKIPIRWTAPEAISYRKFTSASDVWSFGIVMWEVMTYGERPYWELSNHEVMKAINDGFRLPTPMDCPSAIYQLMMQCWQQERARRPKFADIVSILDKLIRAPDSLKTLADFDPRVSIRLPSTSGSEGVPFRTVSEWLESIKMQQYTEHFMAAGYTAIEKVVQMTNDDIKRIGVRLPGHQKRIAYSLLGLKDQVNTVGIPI
SMILES,inhibition [1] [%],inhibition [2] [%],inhibition [3] [%],inhibition [4] [%],inhibition [5] [%],inhibition [6] [%],inhibition [7] [%],inhibition [8] [%],inhibition [9] [%],inhibition [10] [%],inhibition [11] [%],inhibition [12] [%],inhibition [13] [%],inhibition [14] [%],inhibition [15] [%],inhibition [16] [%],inhibition [17] [%],inhibition [18] [%],inhibition [19] [%],inhibition [20] [%]
C#Cc1cccc(Nc2ncnc3ccc(OCCCCNCCS(C)(=O)=O)cc23)c1,8.24,4.72,9.88,75.9,85.4,96.8,97.7,91.7,97.6,3.8,14.6,3.12,22.8,-2.77,-2.32,1.3,5.15,12.3,15.3,10.3
O=C1NC(=O)C(c2cccc(Cl)c2)=C1Nc1ccc(Cl)c(C(=O)O)c1,1.91,3.06,4.88,1.44,2.17,1.51,5.24,1.41,2.94,1,4.13,0.67,2.52,0.74,0.86,5.42,4.05,8.74,7.75,5.83
Fc1ccc(-c2ncn(C3CCNCC3)c2-c2ccnc(Oc3ccc4c(c3)OCO4)n2)cc1,6.08,6.32,7.88,5.59,13.1,4.4,18.7,3.06,10.2,2.39,6.05,1.3,7.04,3.08,2.37,3.63,10.3,11.3,15.4,10.6
Clc1ccc(CNc2nccc(-c3cnn4ncccc34)n2)cc1,2.58,1.86,4.61,0.75,3.24,3.13,5.2,-1.04,0.71,0.11,-0.46,0.01,3.09,1.88,1.02,2.21,3.84,5.02,13,7.93
CCc1ccc(Oc2nccc(-c3c(-c4ccc(F)cc4)ncn3C3CCNCC3)n2)cc1,10.3,1.91,3.52,2.21,7.66,3.05,15.9,1.97,5.92,0.57,4.64,0.15,8.07,0.72,-0.17,4.68,4.67,9.41,10.6,4.76
COc1cc(Nc2ncc(-c3ccccc3)o2)cc(OC)c1OC,-0.86,0.74,8.58,6.02,13.8,-1.09,-0.27,0.27,0.17,0.05,1.16,-0.28,-0.54,-3.3,-1.26,-6.76,-5.8,-7.25,1.47,-1.44
COc1cc(Nc2ncc3c(C)nc(-c4cccc(Oc5ccccc5)c4)n3n2)cc(OC)c1OC,0.83,1.95,0.6,-0.83,3.44,2.38,1.65,0.98,-0.89,1.28,-1.01,1.23,-0.96,1.16,-0.33,3.2,1.56,5.4,3.74,4.87
N#Cc1ccc(Oc2nccc(-c3c(-c4ccc(F)cc4)ncn3C3CCNCC3)n2)cc1,0.87,6.23,6.42,-1.1,2.76,-0.31,7.36,3.45,3.57,1.89,3.42,-0.53,0.7,0.81,0.1,2.13,3.63,7.21,9.65,11
NS(=O)(=O)c1ccc(Nc2cc(-c3ccc(O)c(F)c3)n[nH]2)cc1,-6.35,-0.38,18.8,0.49,3.68,-2.81,-2,-1.84,0.29,-1.07,-0.95,-2.9,-4.28,-1.33,-1.33,-4.5,-0.8,-6.46,-5.56,-3.09
COc1ccc(-c2ccc3c(NC(=O)C4CC4)n[nH]c3n2)cc1,4.87,0.86,0.84,0.14,0.71,-1.64,3.91,-0.19,2.45,-0.2,4.06,-0.83,5.32,0.96,0.05,2.4,3.41,6.38,10.4,1.78
CN(C)CCCNc1nccc(-c2c(-c3ccc(F)cc3)nn3cc(C(F)(F)F)ccc23)n1,-0.64,5.29,11.1,-2.27,1.24,0.77,2.36,1.57,-2.56,1.53,-0.54,0.09,1.55,-2.91,-2.04,0.03,1.47,7,9,8.88
COC(=O)Nc1nc2ccc(Sc3ccc(NC(=O)Nc4cc(C(F)(F)F)ccc4F)cc3)cc2[nH]1,7.52,56.3,83.5,-0.94,2.67,-0.44,2.71,2.04,0.54,0.63,0.47,4.21,1.97,25.8,89.6,9.91,34.5,49.5,81.6,43.4
Fc1ccc(-c2c(-c3ccncc3)nc3n2CCS3)cc1,5.05,0.56,-0.39,-4.84,-0.06,3.61,22.2,1.81,1.46,1.14,1.49,2.41,2.54,-5.85,-4.53,-0.6,0.35,6.26,8.11,1.66

# — ChEMBL document CHEMBL1961873, “Compounds: GSK PKIS; Assays: Nanosyn kinase panel” (2012)
